Experimental data taken from PubChem BioAssay AID1159580 (chemical genetic matrix, 2015).
Where “and” joins values, the source holds several entries; their conditions need not be identical. Identical values can stand only once. The campaign covered roughly 5,500 compounds. About 2,000 (36%) were called active. About 18% were inconclusive and are not listed. No stated cut-off is given here; in the data, active means normalized growth mostly below about 0.91 (no sharp cut-off); inconclusive means no clear call, values can overlap the other calls; inactive means mostly above about 0.92. The list shows a part of the results.

Assay: chemical genetic growth profiling, strain panel (AID 1159580);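 further: tested at 20 µM; growth read once vehicle control cultures reached saturation at 30 °C; 1 = growth at the plate median or of vehicle wells; lower values mean less growth of the strain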
Conditions: S. cerevisiae deletion strains, growth OD

Measured: normalized growth

CCCCCCCCCCCCCCCC[N+](C)(C)C
active: locus YAL013W, strain DEP1, active compounds read low 0.0576 | locus YAL021C, strain ccr4, active compounds read low 0.0584 | locus YAL026C, strain drs2, active compounds read low 0.0563 | locus YAL030W, strain snc1, active compounds read low 0.0653 | locus YBL061C, strain skt5, active compounds read low 0.057 | locus YBR009C, strain hhf1, active compounds read low 0.06 | locus YBR021W, strain FUR4, active compounds read low 0.123 | locus YBR023C, strain chs3, active compounds read low 0.0601 | locus YBR171W, strain sec66, active compounds read low 0.0733 | locus YBR229C, strain ROT2, active compounds read low 0.0267 | locus YBR231C, strain swc5, active compounds read low 0.0573 | locus YBR279W, strain paf1, active compounds read low 0.0573 | locus YCL011C, strain gbp2, active compounds read low 0.055 | locus YCL016C, strain dcc1, active compounds read low 0.0605 | locus YCL029C, strain bik1, active compounds read low 0.0609 | locus YCL061C, strain MRC1, active compounds read low 0.0602 | locus YCL069W, strain vba3, active compounds read low 0.0611 | locus YCR088W, strain abp1, active compounds read low 0.0586 | locus YDL005C, strain med2, active compounds read low 0.0729 | locus YDL035C, strain GPR1, active compounds read low 0.0499 | locus YDL040C, strain nat1, active compounds read low 0.0563 | locus YDL074C, strain BRE1, active compounds read low 0.0802 | locus YDL101C, strain DUN1, active compounds read low 0.0512 | locus YDL134C, strain PPH21, active compounds read low 0.0552 | locus YDL185W, strain tfp1, active compounds read low 0.0826 | locus YDL192W, strain arf1, active compounds read low 0.0605 | locus YDR001C, strain nth1, active compounds read low 0.0561 | locus YDR069C, strain doa4, active compounds read low 0.0578 | locus YDR101C, strain arx1, active compounds read low 0.0591 | locus YDR137W, strain rgp1, active compounds read low 0.0808 | locus YDR150W, strain NUM1, active compounds read low 0.0572 | locus YDR159W, strain sac3, active compounds read low 0.0724 | locus YDR162C, strain NBP2, active compounds read low 0.0544 | locus YDR195W, strain ref2 0.0903 | locus YDR297W, strain sur2, active compounds read low 0.0606 | locus YDR318W, strain mcm21, active compounds read low 0.0624 | locus YDR334W, strain swr1, active compounds read low 0.0599 | locus YDR335W, strain msn5, active compounds read low 0.0601 | locus YDR388W, active compounds read low 0.0556 | locus YDR392W, strain spt3, active compounds read low 0.0767 | locus YDR502C, strain sam2, active compounds read low 0.0598 | locus YEL003W, strain gim4, active compounds read low 0.0527 | locus YEL037C, strain rad23, active compounds read low 0.0584 | locus YEL061C, strain CIN8 (second series), active compounds read low 0.0593 | locus YEL061C, strain CIN8, active compounds read low 0.0474 | locus YER015W, strain faa2, active compounds read low 0.0592 | locus YER016W, strain bim1, active compounds read low 0.0587 | locus YER110C, active compounds read low 0.0715 | locus YER111C, strain swi4, active compounds read low 0.0703 | locus YER155C, strain BEM2 (second series), active compounds read low 0.0841 | locus YER155C, strain BEM2, active compounds read low 0.0716 | locus YER167W, strain BCK2, active compounds read low 0.0534 | locus YFR010W, strain ubp6, active compounds read low 0.0598 | locus YGL078C, strain dbp3, active compounds read low 0.0583 | locus YGL086W, strain mad1, active compounds read low 0.055 | locus YGL167C, strain pmr1, active compounds read low 0.0703 | locus YGL173C, strain kem1, active compounds read low 0.0795 | locus YGL227W, strain vid30, active compounds read low 0.0598 | locus YGL240W, strain doc1, active compounds read low 0.0655 | locus YGL248W, strain PDE1, active compounds read low 0.0448 | locus YGL253W, strain hxk2, active compounds read low 0.0528 | locus YGR078C, strain PAC10, active compounds read low 0.0545 | locus YGR135W, strain pre9, active compounds read low 0.0674 | locus YGR229C, strain SMI1, active compounds read low 0.0636 | locus YGR252W, strain gcn5, active compounds read low 0.153 | locus YHR013C, strain ard1, active compounds read low 0.0817 | locus YHR027C, strain rpn1, active compounds read low 0.0592 | locus YHR030C, strain SLT2, active compounds read low 0.0556 and 0.0924 | locus YHR079C, strain IRE1 (second series), active compounds read low 0.0564 | locus YHR079C, strain IRE1, active compounds read low 0.0965 | locus YHR094C, strain hxt1, active compounds read low 0.0577 | locus YHR129C, strain ARP1, active compounds read low 0.0524 | locus YHR142W, strain chs7, active compounds read low 0.062 | locus YHR200W, strain rpn10, active compounds read low 0.0595 | locus YIL066C, strain RNR3, active compounds read low 0.0478 | locus YIL073C, strain SPO22, active compounds read low 0.0966 | locus YIL125W, strain kgd1, active compounds read low 0.0641 | locus YIR030C, strain dcg1, active compounds read low 0.0583 | locus YJL092W, strain hpr5, active compounds read low 0.0559 | locus YJL095W, strain BCK1 (second series), active compounds read low 0.0547 | locus YJL095W, strain BCK1, active compounds read low 0.049 and 0.0904 | locus YJL115W, strain asf1, active compounds read low 0.0708 | locus YJL129C, strain trk1, active compounds read low 0.0757 | locus YJL134W, strain LCB3, active compounds read low 0.0478 | locus YJL154C, strain vps35, active compounds read low 0.0607 | locus YJL164C, strain tpk1, active compounds read low 0.0535 | locus YJL166W, strain qcr8, active compounds read low 0.0568 | locus YJL168C, strain set2, active compounds read low 0.0569 | locus YJL187C, strain SWE1 (second series), active compounds read low 0.0409 | locus YJL187C, strain SWE1, active compounds read low 0.0593 | locus YJR043C, strain POL32, active compounds read low 0.0614 | locus YJR066W, strain TOR1, active compounds read low -0.00145
